Assay [1] in a line: selective activators of receptor GPR55 – imaging, U2OS cells, beta-arrestin-GFP redistribution, primary screen (AID 1961).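 Further: U2OS osteosarcoma cells stably expressing GPR55 and beta-arrestin-GFP.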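 On activation: plate controls were DMSO negative control for no effect and LPI positive control for full effect.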 The conditions noted are these: measured here: cytotoxicity, cells analyzed, at 10 µM.
The target in assay [2] is G-protein coupled receptor 55 (Homo sapiens) (UniProt Q9Y2T6). The description is as above. The conditions noted are these: at 10 µM, stronger effect = higher value.
G-protein coupled receptor 55 (Homo sapiens), sequence (Q9Y2T6 whole entry, looked up): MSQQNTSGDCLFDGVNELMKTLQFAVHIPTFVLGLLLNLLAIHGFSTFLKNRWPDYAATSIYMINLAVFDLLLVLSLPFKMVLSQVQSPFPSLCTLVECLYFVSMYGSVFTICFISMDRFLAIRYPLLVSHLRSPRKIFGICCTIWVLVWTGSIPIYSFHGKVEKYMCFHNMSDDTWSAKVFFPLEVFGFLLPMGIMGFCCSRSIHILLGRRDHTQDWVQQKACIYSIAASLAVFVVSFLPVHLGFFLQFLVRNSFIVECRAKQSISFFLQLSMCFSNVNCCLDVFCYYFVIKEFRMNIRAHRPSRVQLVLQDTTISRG

The structures appear in SMILES notation. Values joined by “and” are separate entries in the source; they are usually repeats but may differ in a detail not shown here. Identical values can stand only once. Among all 290,000 compounds or so, about 140 (0.048%) were called active.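 How the source made its calls: active means activation above 40% with more than 50 cells counted in the well; inconclusive means wells holding fewer than 50 cells, flagged as toxic or sparse; inactive means the rest.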 What follows is part of a selection rich in actives, with near analogues and random picks from the rest.

In assay [1], `Cc1oc2c(C)c(O)ccc2c(=O)c1N1C(=O)c2ccccc2C1=O` had a cell count of 286 cells. Also, the activation in assay [2] is 0.2% (inactive).
The like results for `CCOC(=O)C(CC)(CCC(=O)OC)c1csc(Nc2ccccc2O)n1` (configuration not stated) were, in that order, 367 cells and -0.1% (inactive).
In the same order, the values of `CCOC(=O)N1CCN(c2c(NCCCOC(C)C)c(=O)c2=O)CC1` are 327 cells and -0.1% (inactive).
For `c1ccc(-c2cnn3c(-c4ccccc4)c(-c4ccccc4)nc3n2)cc1`, the cell count in assay [1] is 310 cells. The activation in assay [2] is 42.5% (active).
`Nc1cccnc1Sc1ccc(Cl)cc1` returned a cell count in assay [1] of 377 cells. Also, the activation in assay [2] was 0% (inactive).
`CCCN1CCC(=O)N([C@H](CSc2ccc(C)cc2)CC(C)C)CC1` returned a cell count in assay [1] of 328 cells. In assay [2], the activation is 5.1% (inactive).
The like results for `COc1cccc(NS(=O)(=O)c2ccc3c(c2)NC(=O)C(C)C(=O)N3)c1` (configuration not stated) were, in that order, 385 cells and -0.1% (inactive).
In assay [1], `Cc1ccc(C(=O)NC2(C(F)(F)F)NC(=O)N(c3ccc(Cl)cc3)C2=O)cc1` (configuration not stated) registered a cell count of 333 cells. In addition, in assay [2], the activation is -0.3% (inactive).
The like results for `Cc1ccc(C)c2nc3sc(C(=O)N4CCCc5ccccc54)c(N)c3cc12` were, in that order, 369 cells and 0.3% (inactive).
The like results for `CC(C)(C)NC(=O)CSc1nncn1NCc1c(Cl)cccc1Cl` were, in that order, 294 cells and -0.2% (inactive).
`O=C(CC1CCCCC1)Nc1ccccc1-c1ccccc1` gave a cell count in assay [1] of 361 cells. The activation in assay [2] was -0.4% (inactive).
The like results for `COc1ccccc1N1CCN(C2CCN(C(=O)COc3ccccc3)CC2)CC1` were, in that order, 401 cells and -0.1% (inactive).
Consider `Cc1ccc(C(=O)N2CCN(c3ccccn3)CC2)cc1Cl`, for which the cell count in assay [1] was determined as 384 cells. Besides, the activation in assay [2] is -0.2% (inactive).
In the same order, the values of `CC(=O)Nc1nc(SCC(=O)Nc2nnc(C)s2)[nH]c(=O)c1NC(=O)c1cccs1` are 243 cells and 0.7% (inactive).
The like results for `Cc1cccc(N(CC(=O)Nc2c(C)n(C)n(-c3ccccc3)c2=O)S(C)(=O)=O)c1C` were, in that order, 361 cells and 0% (inactive).
In the same order, the values of `Cc1cc(C(F)(F)F)nc(SCCN2CCCCC2)c1C#N` are 404 cells and -0.2% (inactive).
With `C(=C\c1ccco1)/C1=NN(c2ccccc2)C(c2ccco2)C1` (configuration not stated), in assay [1], the cell count amounted to 324 cells. The activation in assay [2] was 27.4% (inactive).
The like results for `O=C(N/N=C/c1ccccc1F)c1cccc(NC(=O)c2ccccc2Cl)c1` were, in that order, 329 cells and -0.2% (inactive).
In the same order, the values of `COc1ccc(OCc2n(CC(=O)OC3CC(C)CCC3C(C)C)c3ccccc3[n+]2C)cc1` (configuration not stated) are 350 cells and 25.5% (inactive).
In turn, `O=C(NCCN1CCOCC1)c1cc(-c2ccco2)on1` yielded a cell count in assay [1] of 315 cells. Further, the activation in assay [2] is -0.1% (inactive).
Take `CN(C)c1ccnc(Nc2ccccc2)c1C#N`: the cell count in assay [1] is 373 cells. Moreover, the activation in assay [2] is 0.3% (inactive).
For the molecule `CCOC(=O)N1CCN(C(=O)c2ccc3c(c2)N(Cc2cccc(Cl)c2)C(=O)c2ccccc2S3=O)CC1` (configuration not stated), the cell count in assay [1] was determined as 331 cells. For the same molecule, the activation in assay [2] was 21.2% (inactive).
The like results for `COc1ccc(N2CCN(C(=O)c3cc(=O)c4ccc(C)cc4o3)CC2)cc1` were, in that order, 331 cells and -0.2% (inactive).
The like results for `Cc1nnnn1/C(=C\c1ccccc1)C(=O)OCC(=O)NC(C)(C)C` were, in that order, 301 cells and -0.3% (inactive).
In the same order, the values of `O=c1oc2ccccc2c(NCc2ccc(Cl)cc2)c1[N+](=O)[O-]` are 384 cells and -0.3% (inactive).
On to `COc1cc(C2CC(c3ccccc3)=NN2c2ccccc2)ccc1OCC(=O)O` (configuration not stated), for which the cell count in assay [1] is 329 cells. The activation in assay [2] is 0.9% (inactive).
In turn, `Cc1ccc(N(CC(=O)NC2CCCC2)C(=O)Cn2nnc(-c3ccccc3F)n2)cc1` had a cell count in assay [1] of 388 cells. In addition, in assay [2], the activation was 0% (inactive).
Take `CC1CCC(C(C)C)C(OC(=O)Cn2c(-c3ccc(Br)cc3)[n+](C)c3ccccc32)C1` (configuration not stated): the cell count in assay [1] is 411 cells and 208 cells. Further, the activation in assay [2] is 103% (active) and 106% (active).
`CC(C)N1CCC(NC(=O)Nc2ccc3c(c2)OCO3)CC1` gave a cell count in assay [1] of 361 cells. In assay [2], the activation is 0.1% (inactive).
`CC1CCC(C(C)C)C(OC(=O)Cn2c(-c3ccccc3)[n+](C)c3ccccc32)C1` (configuration not stated): in assay [1], the cell count is 252 cells and 322 cells. The activation in assay [2] was -0.3% (inactive).
Consider `Cc1ccccc1OCc1n(CC(=O)OC2CC(C)CCC2C(C)C)c2ccccc2[n+]1C` (configuration not stated), for which the cell count in assay [1] is 276 cells and 236 cells. The activation in assay [2] was 68% (active).
In assay [1], `CC(=O)c1c(C)[nH]c(C(=O)NCCc2c[nH]c3ccccc23)c1C` yielded a cell count of 348 cells. Besides, the activation in assay [2] is -0.1% (inactive).
Take `Cn1c(=O)c(C(=O)COC(=O)c2cc(-c3ccco3)nc3ccccc23)c(N)n(CC2CC2)c1=O`: in assay [1], the cell count was found to be 375 cells. Besides, in assay [2], the activation was 59.6% (active).
`COc1ccccc1C(=O)NC(=S)/C=C1/N(C)c2ccccc2C1(C)C` yielded a cell count in assay [1] of 278 cells. Moreover, the activation in assay [2] is 91% (active).
The like results for `FC(F)(F)c1cc(C(F)(F)F)c2ccc(N/N=C/c3cccc(Cl)c3)nc2n1` were, in that order, 390 cells and 59.1% (active).
For the molecule `O=C(NCc1ccc(F)cc1)C(=O)NCC1OCCCN1S(=O)(=O)c1cccs1` (configuration not stated), the cell count in assay [1] came to 348 cells. In addition, the activation in assay [2] is -0.1% (inactive).
In assay [1], `CC(C)(C)C1=CC(=O)C(=O)C(C(C)(C)C)=C1` displayed a cell count of 346 cells. Besides, the activation in assay [2] is 138% (active).
The molecule `COc1ccc(NC(=O)Cn2c(CCC(=O)O)ccc2-c2ccccc2)cc1` registered a cell count in assay [1] of 413 cells. Also, the activation in assay [2] is 0.2% (inactive).
In the same order, the values of `O=C(COC(=O)/C=C/c1cccc(Cl)c1)NCCc1ccc(Cl)cc1Cl` are 315 cells and 0% (inactive).
In the same order, the values of `COc1cccc(C(=O)Nc2cnn(C(C)C)c2)c1` are 253 cells and -0.2% (inactive).
Molecule `O=C(OCc1cc(=O)n2c(n1)sc1ccccc12)c1ccc2c(=O)n3c(nc2c1)CCC3` displayed a cell count in assay [1] of 323 cells. For the same molecule, the activation in assay [2] was -0.1% (inactive).
